Measurements taken from PubChem BioAssay (NCI).
This is part of a sample that, as a whole, favours compounds with a hit. Of some 83,000 tested, about 20% had one in any assay.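 For each line, cells grew in 96-well plates with the test compound present at a single concentration for 48 hours.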 Calls of active or inactive are those of the source. Rule for the calls: active = growth percent below 10; inactive = the rest.

What was measured:
Assay in all cases: NCI-60 one-dose screen, 48 h (100 = growth as untreated, 0 = no growth, -100 = all killed)
Conditions in all cases: 10 µM unless noted
[1] = system: T-47D breast
[2] = system: BT-549 breast
[3] = system: MDA-MB-435 melanoma
[4] = system: SW-620 colon
[5] = system: MCF7 breast
[6] = system: HCT-116 colon
[7] = system: HCC-2998 colon
[8] = system: KM12 colon

Measured: growth

Cc1ccc(/C=C/C(=O)c2ccc(-n3cc(CN4CCN(c5cc6c(cc5F)c(=O)c(C(=O)O)cn6C5CC5)CC4)nn3)cc2)cc1
inactive: [1] 86.7% | [2] 73.7% | [3] 77.4% | [4] 98.4% | [5] 59.2% | [7] 92.4% | [8] 84.1%
active: [6] 8.04%

Clc1c(Cl)[n+](Cc2ccc3ccccc3c2)cn1Cc1ccc2ccccc2c1
inactive: [4] 34.4% | [5] 11.8% | [7] 16%
active: [1] -3.8% | [2] -69.5% | [3] -31.4% | [6] 7.02% | [8] -67.6%

Cc1cccc[n+]1C1c2ccccc2-c2ccccc21
inactive: [1] 60.8% | [2] 86.8% | [3] 102% | [4] 103% | [5] 95.1% | [6] 78.5% | [7] 105% | [8] 101%

O=C(N/N=C/c1cc(Cl)ccc1O)c1ccccc1Nc1ccnc(C(F)(F)F)c1
inactive: [2] 18.7% | [3] 35.2% | [4] 36.3% | [5] 20.6% | [6] 32.2% | [7] 81.3% | [8] 34.5%
active: [1] 8.91%

CCn1cc(CNc2ccc(C(=O)Nc3cc4cc(OC)c(OC)cc4c(C)n3)cc2)cn1
active: [1] -3.23%
inactive: [2] 24.6% | [3] 10.5% | [4] 75.3% | [5] 46.6% | [6] 46.8% | [7] 87.8% | [8] 33.3%

CCOC(=O)c1ccccc1-c1c2ccc(=[N+](C)C)cc-2oc2cc(N(C)C)ccc12
active: [1] 6.72% | [2] -10.1% | [5] 3.95% | [6] 4.32% | [8] 7.32%
inactive: [3] 11.8% | [4] 15% | [7] 96.9%

CN1C(=O)/C(=C2\SC(=Nc3ccccc3)N(Nc3ccccc3)C2=O)c2ccccc21
inactive: [1] 82.2% | [2] 109% | [3] 106% | [4] 98.3% | [5] 86.2% | [6] 104% | [7] 113% | [8] 103%

Nc1nc(N)c2c(n1)NC(c1cccc(Nc3ccnc4cc(C(F)(F)F)ccc34)c1)CC(c1ccccc1)=N2 (stereo not drawn)
active: [3] -30.4%
inactive: [1] 83.4% | [2] 114% | [4] 32.4% | [5] 16.9% | [6] 21% | [7] 54.2% | [8] 33.5%

C=C(CNCCc1ccc(O)cc1)[C@@H]1CC[C@]2(CO)CC[C@]3(C)[C@H](CC[C@@H]4[C@@]5(C)CCC(=O)C(C)(C)[C@@H]5CC[C@]43C)[C@@H]12
active: [3] 2.13% | [4] -49.8% | [5] -1.07% | [6] -86.1% | [8] 1.19%
inactive: [1] 42.2% | [2] 79.5% | [7] 17.3%

CCc1ccc(CCC(=O)Nc2ncc(Cc3cc(Cl)ccc3Cl)s2)o1
inactive: [1] 44% | [2] 36.4% | [4] 24.1% | [5] 14% | [6] 17.5% | [7] 19.7% | [8] 20.3%
active: [3] -42.6%

N#C/C(=C\c1cn(Cc2ccccc2)c2ccccc12)C(=O)Nc1ncc(Cc2ccccc2Cl)s1
active: [1] -29.3% | [3] -15.1% | [4] 2.61% | [6] 0.288%
inactive: [2] 52.8% | [5] 23.8% | [7] 58.4% | [8] 26.4%

CCC1S/C(=N\N=C(\C)c2cc3cc(Cl)ccc3o2)N(c2ccccc2)C1=O (stereo not drawn)
inactive: [1] 88.5% | [2] 119% | [3] 96.4% | [4] 90% | [5] 100% | [6] 84.2% | [7] 83.2% | [8] 91.6%

Oc1c(CN2CCC(N3CCCCC3)CC2)cc(Cc2cc(CN3CCC(N4CCCCC4)CC3)c(O)c3ncccc23)c2cccnc12
active: [1] 7.31% | [3] -13.1% | [5] 6.62%
inactive: [2] 27% | [4] 29.1% | [6] 13% | [7] 32.9% | [8] 21.7%

CN(CCC(=O)c1ccccc1)CCC(=O)c1ccccc1
inactive: [1] 113% | [2] 79.7% | [3] 102% | [4] 99.8% | [5] 70.2% | [6] 93.3% | [7] 93.3% | [8] 98.7%

CC1(C)C(N)=Nc2cc(OCCCN3Cc4ccccc4C3)c(OCC3CC3)cc21
inactive: [1] 45.8% | [2] 76.5% | [3] 66.6% | [4] 87.8% | [5] 50.4% | [6] 49.2% | [7] 11.9% | [8] 84.2%

COc1ccc(C(=O)c2cc3c(N)c(C(=O)Nc4ccccc4)sc3nc2C)cc1
inactive: [1] 39% | [2] 60.6% | [4] 28.2% | [5] 20.7% | [6] 13.4% | [7] 19% | [8] 14.9%
active: [3] -5.47%

Cn1ccc(=O)nc1
inactive: [1] 99.1% | [2] 110% | [3] 106% | [4] 53.5% | [5] 52.2% | [6] 60.6% | [7] 96.8% | [8] 95%

CO[C@H]1CC(=O)n2c3ccccc3c3c4c(c5c6ccccc6n1c5c32)C(=O)NC4=O
inactive: [1] 11.1% | [2] 68.6% | [3] 48.5% | [4] 32.8% | [5] 20.1% | [6] 55.6% | [7] 93.7% | [8] 29.9%

CN1CCN(CCOc2ccc(-c3cnc4c(-c5ccc(F)cc5)cnn4c3)cc2)CC1
active: [3] -34.3% | [4] -86.9% | [8] 9.72%
inactive: [1] 52.7% | [2] 82.8% | [5] 41% | [6] 14.5% | [7] 71.6%

COc1cccc(CCNc2ncnc3c2ncn3Cc2nnc3c4ccccc4c(Cl)nn23)c1
inactive: [1] 48.5% | [2] 47.8% | [3] 57.5% | [4] 57.4% | [5] 63% | [6] 39.6% | [7] 91.9% | [8] 80%

COc1ccc(C2CC(c3cc(OC)c(OC)c(OC)c3)=NO2)cc1OCCCCOc1cc2c(cc1OC)C(=O)N1CCC[C@H]1C=N2 (stereo partly drawn)
active: [2] -71.4% | [3] -58.1% | [4] -21.9% | [5] 5.25% | [6] 8.33% | [7] -67.3% | [8] -22%
inactive: [1] 11.4%

COc1ccc(CCN2C(=O)/C(=C/c3ccc(C4Oc5ccccc5C5CC(c6ccccc6)=NN54)cc3)SC2=S)cc1 (stereo not drawn)
inactive: [1] 103% | [2] 101% | [3] 104% | [4] 100% | [5] 97.3% | [6] 104% | [7] 104% | [8] 106%

C=C1C(=O)O[C@H]2[C@H]1CC/C(COC(=O)/C=C\C(=O)NCc1ccc(Cn3c(=O)sn(CCCl)c3=O)cc1)=C\CC[C@@]1(C)O[C@@H]21
inactive: [1] 84.7% | [2] 85.5% | [3] 65.8% | [4] 31.2% | [5] 61.8% | [6] 68.7% | [7] 117% | [8] 97.1%

Cn1cc(-c2csc(-c3cn(CCCN4CCOCC4)c4ccccc34)n2)c2cccnc21
inactive: [1] 62.1% | [2] 88.7% | [3] 91.6% | [4] 94.6% | [5] 85.6% | [6] 84.4% | [7] 92.9% | [8] 85.4%

O=C(C1=Cc2cc3ccccc3n2Cc2cnnn21)c1ccc(O)cc1
active: [3] -7.67%
inactive: [1] 44.9% | [2] 54.8% | [4] 28.7% | [5] 34.3% | [6] 46.4% | [7] 83.8% | [8] 29.5%

O=C(NNC(=O)c1ccc(NC(=O)c2ccccn2)cc1)Nc1ccc2ccccc2c1
inactive: [1] 106% | [2] 107% | [3] 110% | [4] 116% | [5] 96% | [6] 102% | [7] 121% | [8] 102%

NS(=O)(=O)c1ccc(-c2cc(-c3nnc(SCC(=O)Nc4ccc(C(=O)/C=C/c5ccc(Cl)cc5)cc4)n3-c3ccccc3)c3ccccc3n2)cc1
inactive: [1] 79.9% | [2] 97.9% | [3] 94% | [4] 97.7% | [5] 70.6% | [7] 105% | [8] 92.1%
active: [6] 7.54%

Cc1ccc(C(=O)Nc2cccc(C#Cc3cccc4[nH]nc(N)c34)c2)cc1C(F)(F)F
inactive: [1] 46.3% | [2] 86.6% | [3] 62.4% | [4] 65.4% | [5] 59.8% | [6] 25.2% | [7] 51% | [8] 64.3%

CCN(CC)CCCN1C(=O)c2c(c(C)c3c(oc4ccc(OC)cc43)c2C)C1=O
inactive: [1] 105% | [2] 119% | [3] 109% | [4] 97.9% | [5] 98.3% | [6] 93.3% | [7] 105% | [8] 104%

C=C1C(=O)O[C@H]2[C@H]1CC/C(COC(=O)NCc1ccc(Cn3c(=O)sn(-c4ccc(C#N)cc4)c3=O)cc1)=C\CC[C@@]1(C)O[C@@H]21
inactive: [1] 28.1% | [2] 60.4% | [3] 59.6% | [4] 24.1% | [5] 27.5% | [6] 25.4% | [7] 104% | [8] 101%

C#COc1cccc(Nc2ncnc3cc(NC(=O)[C@@H](C)Cl)ccc23)c1
active: [1] -1.06% [6.25 µM] | [3] -58.4% [6.25 µM] | [6] 9.6% [6.25 µM]
inactive: [2] 22.2% [6.25 µM] | [4] 20.4% [6.25 µM] | [5] 11.6% [6.25 µM] | [7] 15.2% [6.25 µM] | [8] 14.8% [6.25 µM]
